According to the supplement of paper PMC4466236:
In all, about 33,000 sequences were measured (“E-score (dimensionless, -0.5 to 0.5)”: median about -0.058, highest 2% from about 0.35 on). The sample holds the highest values, similar sequences and a random draw of the others, so the mix is not that of the screen.

Tested on: MvaT
Experiment: PBM 8-mer E-score (mean of HK and ME arrays) (E-score (dimensionless, -0.5 to 0.5)); higher = stronger relative binding preference
Summary of the method: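 Full-length P. aeruginosa MvaT, with glutathione S-transferase fused to its N-terminus (cloned into pTH6838 by isothermal assembly), was tested by protein binding microarray using a previously described protocol. Two universal double-stranded 60-mer arrays (ME and HK) were used, each with a constant 25-mer primer region and a variable 35-mer region covering all 8-mers. The rank-based 8-mer E-score (-0.5 to 0.5) is the mean of the two arrays, parsed with a custom Python script.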

Sequence	PBM 8-mer E-score
GATAAGGA	-0.0851
GATATTTA	0.326
CAAAGATC	-0.0152
AACCCATT	0.0496
CGGGCCAA	-0.118
ATCTAATA	0.321
CATTAAAA	0.201
CTCCGCCA	-0.247
TCTGAGAA	-0.0369
AAATTTAG	0.238
GAATAATA	0.446
AGAATAGA	0.051
AAAAAGTT	0.357
CAGGAGAG	-0.196
AAAGTAAC	0.206
ACTGATAA	0.209
AGATACCC	-0.0322
AAACTTTG	0.317
AGAGGCGC	-0.328
ATAACTGA	0.246
AGTGCCGG	-0.0286
ATAATTTG	0.298

Sequence	PBM 8-mer E-score
AAGAATAA	0.368
CTTGAACA	-0.0207
GCCGCGTA	-0.0692
AGAATAAA	0.255
ATTATACC	0.337
AGATTAAT	0.379
AAGAGAAT	0.126
CACTTATG	0.12
GGCTCACC	-0.247
TGCCGGCA	-0.0619
AGTTATAT	0.437
AGTTAATC	0.169
TCTATTAA	0.285
AAGTAATC	0.186
GCCCCACC	-0.292
CTTAAAAA	0.163
GGGACAGA	-0.12
ATTAAATG	0.373
ATAAACTA	0.356
CATTTAAG	0.287
AAATAATG	0.387
AAAAATGT	0.0973

Sequence	PBM 8-mer E-score
AAAATAAG	0.331
CGTATTAG	0.0961
GATATAGC	0.127
AAAGTTAA	0.353
GCTATAGA	-0.132
AACCGTTG	-0.0901
AAACTTTC	0.312
ATATTTGC	0.351
GACATATA	0.362
CGTCCTCA	-0.231
CTTTAATA	0.344
ATAAATGC	0.279
CCTATAAA	0.211
TACGTGCA	0.0131
ATAAAAGA	0.263
AAGCCGCT	-0.232
CTAACTTA	0.379
GGACTCCC	-0.283
TTCATAAA	0.238
AACTATAA	0.382
AATATTGA	0.327
AGTAATTC	0.144

Sequence	PBM 8-mer E-score
AGAATTAG	0.00537
GATTTACA	0.072
GAACTTGA	0.266
GTATAAAC	0.316
ACCCTTCC	-0.184
AACTTTTA	0.34
GAAGCAAC	-0.0872
ATAAGTAC	0.305
GATAACTA	0.198
TACACATA	0.242
ATAATATG	0.435
AAATAACC	0.375
AAGTTAAA	0.411
AAATGTAC	0.14
ATATACAC	0.336
ACTGGACG	-0.0771
GACCCAGC	-0.26
ATTTAAGA	0.239
GCAAATAA	0.325
ATACAAAT	0.35
AAAATTAG	0.162
AGGTGCAT	-0.0802

Sequence	PBM 8-mer E-score
ACACCCCC	-0.251
CGATAGTC	-0.0515
ATTGAAAT	0.27
ATCTATAC	0.138
GCTAGGCA	-0.187
AAATACAA	0.33
GTGAGCTA	-0.209
ATAATGTC	0.337
AAATTGTT	0.351
AGAAGTTC	0.223
AGGAGAAC	-0.112
AGGTCGTG	-0.0505
CATATTAA	0.418
AAAATACC	0.265
AAGTTACA	0.264
ACATTAAC	0.345
AATAAGAA	0.318
AAAGTATA	0.41
GACTTCAA	0.0947
TAGTTACA	0.247
CTTAATTA	0.454
